These results are taken from PubChem BioAssay (NCATS).

A short description of experiment [1]: Cell Viability - BJ (AID 421; calls by dose curve;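 note: potency is the fitted concentration of half-maximal effect; cells exposed to compound for 40 hours at 37 °C before readout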). The settings on record: BJ fibroblast viability, qHTS. Put shortly:
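Cytotoxicity as drop in intracellular ATP (CellTiter-Glo, 20 min RT) after 40 hr compound exposure of BJ fibroblasts at 37 °C. Titrations scaled between DMSO and 100 uM tamoxifen, Hill-fitted for AC50.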
(In general: In qHTS, concentration-response curves come from the screen itself.)

A short description of experiment [2]: Cell Viability - Jurkat (AID 426;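 active = dose-dependent loss of cell ATP signal giving a full or clear fitted curve, ranked by lower potency value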;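 note: potency is the fitted concentration of half-maximal effect; cells exposed to compound for 40 hours at 37 °C before ATP read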). The note with it: qHTS. Put shortly: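 Cells of the human T-cell leukemia line Jurkat (E6-1) are seeded at 5000 per well, treated with compound across a concentration range for 40 hours at 37 °C, then lysed with CellTiter-Glo; luminescence reports ATP.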
A short description of experiment [3]: Cell Viability - Hek293 (AID 427;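 active = compounds whose dose-response curve shows a full or clear partial loss of cell viability, called from curve shape rather than a numeric limit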;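 note: potency is the fitted concentration of half-maximal effect; cells exposed to compound for 40 hours at 37 °C before reading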). The note with it: qHTS. The procedure, abridged: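 Luminescent ATP content (CellTiter-Glo, 20 min at room temperature) was measured after a 40 hr, 37 °C compound exposure of HEK293 cells. AC50 values came from Hill-equation fits of qHTS concentration-response data normalized to DMSO and 100 uM tamoxifen.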
Experiment [4] in a line: Cell Viability - HepG2 (AID 433; calls by dose curve;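 note: potency is the fitted concentration of half-maximal effect; potency for ATP loss meaning cytotoxicity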). The settings on record: qHTS. The procedure, abridged: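 Read-out is luciferase-based quantitation of cellular ATP as a measure of viable HepG2 cells after 40 h treatment at 37 °C. Signal decrease is scaled between DMSO-only and 100 uM tamoxifen controls, with AC50 fitted by the Hill equation.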
Experiment [5] is described as follows: Cell Viability - MRC5 (AID 434; calls by dose curve;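 note: potency is the fitted concentration of half-maximal effect; potency reflects cytotoxicity seen as loss of intracellular ATP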). The note with it: MRC5 lung fibroblast viability, qHTS. Put shortly:
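AC50 values come from Hill-equation fits of intracellular ATP loss, measured by CellTiter-Glo luminescence. Normal lung fibroblasts (MRC5) had 40 hr compound treatment at 37 C, normalized between DMSO and 100 uM tamoxifen.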

Experiment [6] can be described thus: Cell Viability - SK-N-SH (AID 435; calls by dose curve;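 note: potency is the fitted concentration of half-maximal effect; compound exposure lasted 40 h at 37 °C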). The settings on record: SK-N-SH neuroblastoma cell viability qHTS. The procedure, abridged:
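Luminescent ATP signal served as the viability read-out after 40 hours of compound treatment of human neuroblastoma SK-N-SH cells. Concentration-response data, scaled between DMSO and 100 uM tamoxifen, gave AC50 values by standard Hill modeling.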

Experiment [7] concerns the target Mitogen-activated protein kinase 10 (Mus musculus) (UniProt Q61831). In words: JNK3 AlphaScreen Assay (AID 530; active = well fitted curve in either direction with a large enough effect, not every such curve was filed as active;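 note: kinase came from lysate of stimulated human HepG2 cells; signal reports phosphorylation of biotinylated GST-cJun 1-79 at Ser73 with 10 µM ATP; % is set by controls: 0 for no effect and ±100 for the full control effect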). The settings on record: JNK3 lysate, c-Jun phosphorylation; series mostly up to 57.1 µM. Put shortly:
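qHTS titrations with 15 min compound pre-incubation before adding ATP (10 uM final). Read-out: AlphaScreen of Ser73-phosphorylated biotin-GST-cJun using HepG2 lysate JNK3 activated by IL-1β and TNFα.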
In general terms: In Alpha technology, singlet oxygen from a donor bead excites a nearby acceptor bead.

A short description of experiment [8]: Cell Viability - N2a (AID 540).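 Note: plate controls were DMSO alone for no effect and tamoxifen control for full effect; nearly all actives have a fitted effect of over 45% in size.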 The settings on record: N2a mouse neuroblastoma cell viability; activity change, negative = cytotoxicity: at 92.2 µM (top of the series). The procedure, abridged: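 Cytotoxicity was scored as loss of cellular ATP in N2a cells, a mouse neuroblastoma line. Compounds are applied in a qHTS concentration series for 40 hr at 37 °C.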

Experiment [9] in a line: Cell Viability - NIH 3T3 (AID 541).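 For activity change, negative = cytotoxicity: plate controls were DMSO alone for no effect and tamoxifen positive control for full effect.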 Note: nearly all actives have a fitted effect of over 25% in size. Note: potency is the fitted concentration of half-maximal effect. The settings on record: NIH 3T3 cell viability, qHTS; activity change, negative = cytotoxicity: at 92.2 µM (top of the series). Put shortly:
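Cells seeded at 1000/well, rested 5 hr at 37 °C, then dosed and incubated 40 hr at 37 °C. CellTiter-Glo added, 20 min room temperature, luminescence read. AC50 by Hill fit.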

Experiment [10] is described as follows: Cell Viability - HUV-EC-C (AID 542). Note: % is set by controls: 0 for no effect and ±100 for the full control effect; nearly all actives have a fitted effect of over 35% in size. The note with it: HUV-EC-C endothelial cell viability, qHTS; series mostly up to 92.2 µM. Put shortly: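 Cells were seeded at 1000 per well and incubated 5 hr at 37 °C before compound addition. After 40 hr at 37 °C, CellTiter-Glo reagent was added for 20 min and luminescence read. AC50 values came from Hill-equation modelling.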

A short description of experiment [11]: Cell Viability - H-4-II-E (AID 543). Note: % is set by controls: 0 for no effect and ±100 for the full control effect; nearly all actives have a fitted effect of over 35% in size. The settings on record: H-4-II-E rat hepatoma viability; series mostly up to 92.2 µM. Put shortly: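 Cells seeded at 1500 per well and rested 5 hr; compounds added; 40 hr incubation at 37 °C; CellTiter-Glo added, 20 min at room temperature; luminescence read. Hill-equation fits gave AC50.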
Experiment [12] in a line: Cell Viability - SH-SY5Y (AID 544). Note: nearly all actives have a fitted effect of over 55% in size. The settings on record: SH-SY5Y neuroblastoma cell viability; viability change, negative = cytotoxic: at 92.2 µM (top of the series). Put shortly:
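Cells were plated at 1500 per well and allowed 5 hr at 37 °C. Compounds were added across a concentration range and incubated 40 hr at 37 °C. CellTiter-Glo was added for 20 min at room temperature before luminescence reading.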

A short description of experiment [13]: Cell Viability - Renal Proximal Tubule (AID 545). Note: nearly all actives have a fitted effect of over 40% in size. The settings on record: renal proximal tubule cells viability, primary cells of rat origin; series mostly up to 91.7 µM. The procedure, abridged: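 Luminescent ATP signal (CellTiter-Glo) served as the viability read-out after 40 hr compound exposure of freshly isolated rat proximal tubule cells at 37 °C. Concentration-dependent ATP loss was fitted with the Hill equation to give AC50.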

Experiment [14] is described as follows: Cell Viability - Mesenchymal (AID 546).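 Note: cells exposed to compound for 40 hours before reading.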 The note with it: mesenchymal cells viability, qHTS; series mostly up to 91.7 µM. Put shortly:
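CellTiter-Glo luminescence (intracellular ATP, 20 min room temperature) after 40 hr compound exposure at 37 °C of 1000 glomerulus-derived human kidney mesenchymal cells/well; AC50 values obtained by fitting qHTS concentration-response data to the Hill equation.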

The nature of experiment [15]: Cellular Toxicity (caspase-3) HepG2 (AID 654).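 Note: cells exposed to compound for 16 hours before reading; 0% = DMSO alone and 100% = caspase signal from 100 µM tamoxifen.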 The settings on record: HepG2 caspase-3 activation, luminescence; series mostly up to 92.2 µM. The procedure, abridged: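 Caspase 3/7 activation in HepG2 is measured as rising luminescence after a 16 hr treatment at 37 °C. Values are scaled between DMSO basal and 100 uM tamoxifen, and AC50 is fitted with the Hill equation.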

Experiment [16] in a line: Cellular Toxicity (caspase-3) Jurkat (AID 655).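 Note: cells exposed to compound for 16 h at 37 °C before reading.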 The settings on record: Jurkat caspase-3 activation, luminescence; caspase-3 activation: at 92.2 µM (top of the series), DMSO = 0%, tamoxifen = 100%. Put shortly:
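5000 Jurkat cells/well; compound 16 hr, 37 °C; Caspase-Glo 3/7 added, 20 min RT; luminescence read. Norm: DMSO = 0%, tamoxifen 100 uM = 100%. AC50, Hill model.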

Experiment [17] in a line: Cellular Toxicity (caspase-3) HUV-EC-C (AID 656). The note with it: HUV-EC-C cells, caspase-3 activation (apoptosis), vehicle = 0, 100 µM tamoxifen = 100%; series mostly up to 92.2 µM. The procedure, abridged:
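qHTS; HUV-EC-C, 1000 cells/well; 5 hr settle, 16 hr cmpd, 37°C; Caspase-Glo 3/7, 20 min RT; luminescence. Norm: DMSO = 0%, tamoxifen 100 uM = 100%. Hill-fit AC50.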

The nature of experiment [18]: Cellular Toxicity (caspase-3) SHSY5Y (AID 657).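 Note: cells exposed to compound for 16 hours at 37 °C.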 The settings on record: SH-SY5Y caspase-3 activation, DMSO zero, 10 µM staurosporine = 100%; series mostly up to 91.7 µM. The procedure, abridged:
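qHTS, SH-SY5Y, 1500 cells/well, 5 h pre-incubation 37 °C; compound 16 h 37 °C; Caspase-Glo 3/7 1 h RT; luminescence. Norm.: DMSO = 0, 10 uM staurosporine = 100%. Hill fit → AC50.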

Experiment [19] is described as follows: Cellular Toxicity (caspase-3) BJ (AID 658).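 Note: cells exposed to compound for 16 hours.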 The settings on record: BJ fibroblasts, luminescence, normalized: DMSO 0%, staurosporine 100%; series mostly up to 91.7 µM. The procedure, abridged: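 Caspase-Glo 3/7 luminescence, read 1 hr after reagent at room temperature, in normal BJ fibroblasts exposed 16 hours at 37 °C. AC50 values from Hill-equation concentration-response, scaled between DMSO basal and 10 uM staurosporine as 100%.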

Experiment [20] is described as follows: Cellular Toxicity (caspase-3) MRC-5 (AID 659). The note with it: MRC-5 cells, luminescence, normalized: DMSO 0%, 10 µM staurosporine 100%; series mostly up to 91.7 µM. The procedure, abridged:
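Luminescent Caspase-Glo 3/7 read-out (1 h, room temperature) after a 16 h, 37 °C compound exposure of MRC-5 lung fibroblasts at 1500 cells/well. Concentration-response AC50 from Hill equation; 0% DMSO, 100% 10 uM staurosporine.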

Structures are written as SMILES. Unmarked numbers belong to inactive results. Inconclusive results are not listed. The source made the active and inactive calls. Unless noted, calls come from the whole dose curve; as a rule, active = well fitted curve in the direction sought with a large enough effect; inconclusive = small, poorly fitted or top-dose-only effect, or another doubt; inactive = no such curve, though single readings can be large; an effect the other way counts as inactive or inconclusive.

Turning to `CC(C)Cc1nccs1`, the Potency in experiment [1], in experiment [2], in experiment [3], in experiment [4], in [5] and in experiment [6] was over 92 µM throughout. Further, the compound was classed as inactive in experiment [7], in experiment [17], in [18], in experiment [19] and in experiment [20]. Moreover, the activity change, negative = cytotoxicity in experiment [8] was 2.65%. Moreover, the Potency result in experiment [9], in experiment [10], in experiment [11], in experiment [12], in experiment [13] and in [14] was “inactive” in each case. The Potency entry in [15] was “inactive”. Further, in experiment [16], the caspase-3 activation is 1.45%.
`CC(C)(O)CCC(C)(C)O`: the Potency in [1], in experiment [2], in [3], in experiment [4], in experiment [5] and in experiment [6] was over 92 µM throughout. Moreover, the call in experiment [7], in experiment [17], in [18], in [19] and in experiment [20] was inactive. The activity change, negative = cytotoxicity in experiment [8] is 3.94%. Further, the Potency entry in experiment [9], in experiment [10], in experiment [11], in [12], in experiment [13] and in experiment [14] was “inactive” in each case. The Potency entry in experiment [15] was “inactive”. Besides, in experiment [16], the caspase-3 activation is 0.189%.
On to `CC(=O)c1ccc([N+](=O)[O-])cc1`, for which the Potency in experiment [1], in [2], in [3], in experiment [4], in experiment [5] and in experiment [6] was over 92 µM in each case. In addition, the compound was called inactive in experiment [7], in [17], in experiment [18], in experiment [19] and in [20]. In addition, the activity change, negative = cytotoxicity in experiment [8] was 0.428%. The Potency entry in [9], in [10], in experiment [11], in [12], in experiment [13] and in experiment [14] was “inactive” each time. In addition, the Potency entry in experiment [15] was “inactive”. Further, the caspase-3 activation in experiment [16] was 0.818%.
Take `O=C1CCCCC1`: the Potency in experiment [1], in experiment [2], in experiment [3], in [4], in experiment [5] and in experiment [6] was over 92 µM throughout. Besides, the compound was called inactive in experiment [7], in experiment [17], in experiment [18], in [19] and in [20]. Further, the activity change, negative = cytotoxicity in [8] is -6.92%. The Potency result in experiment [9], in [10], in [11], in [12], in experiment [13] and in experiment [14] was “inactive” throughout. In addition, in experiment [15], the Potency result is “inactive”. Also, the caspase-3 activation in [16] was 1%.
Regarding `CN(C)CCCNCCCN`, the Potency in experiment [1], in experiment [2], in experiment [3], in experiment [4], in experiment [5] and in experiment [6] was over 92 µM in each case. In addition, the Potency in [9] is 12.6 µM (active). The compound was called inactive in [7], in experiment [17], in experiment [18], in [19] and in experiment [20]. In addition, the activity change, negative = cytotoxicity in experiment [8] is 1.31%. The Potency entry in experiment [10], in [11], in experiment [12], in experiment [13], in experiment [14] and in experiment [15] was “inactive” each time. Also, the caspase-3 activation in [16] is 2.48%.
